Measurements published in PubChem BioAssay (NCI).
Compounds without any hit were thinned out: in the full panel of roughly 79,000, 15% have a hit. Cut-off read from the data, not from the text of the source: active = growth inhibition above about 70%; inactive = the rest.

Key:
[1] = NCI Yeast Anticancer Drug Screen. Data for the rad50 strain (AID 155);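 note: 0% = growth of vehicle-only cultures of the same strain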; settings: S. cerevisiae rad50 strain growth inhibition; at 50.0 µM; stronger effect = higher value
Method in brief: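 Genetically altered yeast (DNA repair pathway); compound treatment; growth inhibition vs vehicle ctrl.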

[2] = NCI Yeast Anticancer Drug Screen. Data for the mec2-1 strain (AID 157); settings: S. cerevisiae mec2-1 strain, at 50.0 µM, stronger effect = higher value
Method in brief: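 Using mec2-1 yeast: add compound, measure growth, express inhibition versus vehicle-treated cultures.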

[3] = NCI Yeast Anticancer Drug Screen. Data for the sgs1 mgt1 strain (AID 161);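 note: 0% = growth of cultures given vehicle only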; settings: S. cerevisiae sgs1 mgt1 strain, at 50.0 µM, stronger effect = higher value
Method in brief: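 This yeast growth screen uses a strain with defined DNA-repair lesions; compound-treated growth is compared with vehicle-treated growth.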

[4] = NCI Yeast Anticancer Drug Screen. Data for the cln2 rad14 strain (AID 165);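 note: 0% = growth equal to vehicle treated cultures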; settings: S. cerevisiae cln2 rad14 strain, at 50.0 µM, stronger effect = higher value
Method in brief: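 Yeast strain cln2 rad14, bearing defects in cell cycle control and DNA repair, serves as the test system; values reflect growth inhibition compared with vehicle.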

[5] = NCI Yeast Anticancer Drug Screen. Data for the bub3 strain (AID 167); settings: S. cerevisiae bub3 mutant strain, at 50.0 µM, stronger effect = higher value
Method in brief: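 Yeast carrying a defined mutation is treated with each compound, and growth is compared with that of vehicle-exposed cells to give inhibition.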

[6] = NCI Yeast Anticancer Drug Screen. Data for the mlh1 rad18 strain (AID 175); settings: S. cerevisiae mlh1 rad18 strain growth inhibition; at 50.0 µM; stronger effect = higher value
Method in brief: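 Steps: expose repair-defective yeast to compound; measure growth; express inhibition against vehicle-treated controls.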

Measured: growth inhibition

SCCNCc1ccco1
inactive: [1] -31.4% | [2] -68.5% | [3] -15.9% | [4] 20.6% | [5] -32.6% | [6] 4.9%

COc1ccc(-c2c(C#N)c(N)n(C3OCC(O)C(O)C3O)c(=S)c2C#N)cc1 (stereo not drawn)
inactive: [1] -33.6% | [2] -6.5% | [3] -15.3% | [4] -37.8% | [5] -1.9% | [6] 3.4%

O=C(O)c1ccc(C2COc3ccc(Cl)cc3C2)cc1 (stereo not drawn)
inactive: [1] -10.8% | [2] -19.8% | [3] -23.8% | [4] 4.7% | [5] -19.2% | [6] -24.2%

ClCCOCc1ccc(Cl)cc1Cl
inactive: [1] 24.6% | [2] 8.9% | [3] 8.4% | [4] 0.7% | [5] -3.7% | [6] 19.9%

CC12CC(=O)NN=C1c1ccccc1C2 (stereo not drawn)
inactive: [1] 4.35% | [2] -10.8% | [3] 18.1% | [4] 29.6% | [5] -6.8% | [6] -2.8%

C=CCC12CC(COc3ccccc3C(N)=O)OC1=Nc1ccccc1NC2=O (stereo not drawn)
inactive: [1] 0.55% | [2] 0.25% | [3] -27.6% | [4] -1.8% | [5] 0.8% | [6] -5.05%

CCCCCCCC1CC(OCC)OC(CCCCCCC)O1 (stereo not drawn)
inactive: [1] -1.8% | [2] -15.1% | [3] -6.95% | [4] -8.2% | [5] -2.25% | [6] -18.4%

CC(=O)NC1=C(C)C(=O)c2c(nc3n2CCC3OC(=O)c2ccccc2)C1=N (stereo not drawn)
inactive: [1] 15% | [2] -8.3% | [3] 22% | [4] 6% | [5] 26.9% | [6] -34%

FC(F)(F)c1cccc(-c2nc3nc(Cl)c(Cl)nc3[nH]2)c1
inactive: [1] 15.1% | [2] -2% | [3] -5.7% | [4] -15.7% | [5] 18.4% | [6] 26.3%

NC(=O)C1CC2CC(Cl)C1C2 (stereo not drawn)
inactive: [1] -0.5% | [2] -0.1% | [3] -18.1% | [4] -45% | [5] 9.65% | [6] -22.1%

OCCOc1ccc(OCCO)cc1
inactive: [1] -2.1% | [2] -5.65% | [3] -8.95% | [4] -39.7% | [5] 9.9% | [6] -8.45%

CC(C)(C)S(=O)(=O)C[N+]1(C)CCOCC1
inactive: [1] 37.1% | [2] 11.6% | [3] -1.6% | [4] -2% | [5] -3.25% | [6] 5.35%

CN(C)CC1C2CCC(C2)C1O (stereo not drawn)
inactive: [1] 2.2% | [2] -20.6% | [3] -7.7% | [4] 8% | [5] -11.7% | [6] 4.4%

C/C(=N\NC(=O)CC(=O)N(C(=O)c1ccccc1Cl)c1ccc(C)cc1)c1ccc(Cl)cc1
inactive: [1] -0.5% | [2] -8.95% | [3] -25.4% | [4] -15.8% | [5] -4.25% | [6] -6.1%

C[C@]12C(=O)C=CCC1=CC[C@@H]1[C@@H]2[C@H]2CC3(O)C(=O)O[C@@]4(C)[C@H]5C[C@@]6(C)[C@@H]7[C@@]2(O)[C@]1(OC[C@H]6C(=O)O5)O[C@]734 (stereo partly drawn)
inactive: [1] 9.6% | [2] 16.3% | [3] -9.3% | [4] 1% | [5] -22.4% | [6] -55%

C[C@@]12CCC(=O)C=C1CC[C@H]1C2C(=O)C[C@]2(C)C1CC[C@@]2(O)C(=O)COC(=O)CCC(=O)O (stereo partly drawn)
inactive: [1] 0.1% | [2] 10.3% | [3] -19.8% | [4] 4.45% | [5] 6.95% | [6] 0.25%

O=[N+]([O-])c1ccc(OS(=O)(=O)Cc2ccccc2)cc1
inactive: [1] 3.8% | [2] -9.35% | [3] 8.95% | [4] -36.6% | [5] 3.95% | [6] -9.25%

CC(=O)CC(=O)Nc1ccc(Cc2ccc(NC(C)=O)cc2)cc1
inactive: [1] 8.3% | [2] 9.8% | [3] 10% | [4] 5.55% | [5] 2.8% | [6] 21.8%

O=C1C2CCC(C2)C1CN1CCOCC1 (stereo not drawn)
inactive: [1] -10.7% | [2] 3.25% | [3] -1.25% | [4] 0.5% | [5] -7.35% | [6] -7.35%

CC(C)c1ccc(C=O)cc1
inactive: [1] 18.3% | [2] 31% | [3] -21.5% | [4] -12.2% | [5] -9.15% | [6] 11.4%

CCC(C#N)C1=CCCCCC1 (stereo not drawn)
inactive: [1] 31.8% | [2] 3.75% | [3] 19.4% | [4] 11.7% | [5] 4.6% | [6] 20.6%

Cc1ccc(-n2c(C)n[nH]c2=O)cc1
inactive: [1] -10.7% | [2] -18% | [3] -9.8% | [4] 8% | [5] -4.3% | [6] 3.2%

C=C(CBr)CCCCC
inactive: [1] 65.1% | [2] 23.3% | [3] 62.6% | [4] 14.1% | [5] 29.8% | [6] 0.55%

Clc1ccc(CSc2ccc3nncc(SCc4ccc(Cl)cc4Cl)c3c2)c(Cl)c1
inactive: [1] 36% | [2] 5.8% | [3] 15.1% | [4] 36.8% | [5] 15.1% | [6] 17.6%

Cc1ccc(S(=O)(=O)N/N=C2/C(=O)N(c3ccc(Cl)cc3C)C(=O)C(=O)C2c2nc3ccccc3s2)cc1 (stereo not drawn)
inactive: [1] 0.85% | [2] 20.7% | [3] 1.85% | [4] 7.5% | [5] -2.1% | [6] 11.2%

OCCCCC1COC(c2ccccc2)O1 (stereo not drawn)
inactive: [1] 2.55% | [2] -14.6% | [3] -10.9% | [4] -35% | [5] -16.6% | [6] 1.1%

CCOC(=O)C(Cc1ccc(O)cc1)NC(=O)c1cc2c(cn1)[nH]c1ccccc12 (stereo not drawn)
inactive: [1] 11% | [2] 16.2% | [3] 7.45% | [4] -19.8% | [5] -1% | [6] 4.65%

CCOC(=O)c1ccc(C)cc1F
inactive: [1] -1.85% | [2] 2.3% | [3] 0.2% | [4] -38.6% | [5] -7.8% | [6] 7.65%

N#CC(F)(F)C(F)(F)C(F)(F)C(F)(F)C(F)(F)C(F)(F)C(F)(F)F
inactive: [1] 33.5% | [2] -18.8% | [3] -11.2% | [4] -21.8% | [5] -15.3% | [6] -4.6%

CCOC(=O)c1sc(Nc2cc(Cl)ccc2Cl)nc1C
inactive: [1] -6.2% | [2] -19.6% | [3] -9.2% | [4] -2% | [5] -8.3% | [6] -15.1%

CC(C)=C1CC(C)(C)N=C1CCN1CCOCC1
inactive: [1] -12.3% | [2] -20.6% | [3] -12.5% | [4] -6% | [5] -11.3% | [6] -24.6%

O=C(O)CCc1ccc(O)c(O)c1
inactive: [1] 19.6% | [2] 2.5% | [3] 11.8% | [4] 13.3% | [5] 2.8% | [6] -21.8%

COc1ccc2c(C)cc(N/N=C(\C)c3cn(C)n(-c4ccccc4)c3=O)nc2c1
inactive: [1] -2.25% | [2] -7.1% | [3] -5.95% | [4] 13.2% | [5] -1.8% | [6] 1.65%

CC1=CC(C)(C)Nc2ccccc21
inactive: [1] -0.25% | [2] -5.6% | [3] -8.95% | [4] -3.95% | [5] 6.95% | [6] 8.45%

COc1cccc2c1CCC(=O)C2
inactive: [1] -31.7% | [2] -44.8% | [3] -35.1% | [4] 8% | [5] -44.8% | [6] -18.3%

Cc1c(CN2CCOCC2)c(CN2CCOCC2)c(C)n1-c1ccc(Cl)cn1
inactive: [1] -31.1% | [2] 7.9% | [3] -23.1% | [4] -6.85% | [5] -15.7% | [6] 7.55%

COc1ccc(NC(=O)Nc2ccc(Br)cc2)cc1
inactive: [1] -9.55% | [2] 5.7% | [3] -0.15% | [4] -34% | [5] -4.6% | [6] -15.2%

O=C(Cc1ccc([N+](=O)[O-])cc1)ON1C(=O)CCC1=O
inactive: [1] -11.8% | [2] 2.65% | [3] -4.65% | [4] -18.9% | [5] -20.1% | [6] 6%
